Data: PubChem BioAssay (EPA / NIEHS)
Several values for one entry are separate records, joined by “and”; a condition that tells them apart may be missing. Identical values can stand only once. Results filed as inconclusive are left out. Activity calls are given as the source filed them. How the source made its calls, unless noted: active means hit-call score of the fitted dose curve at least 0.9, where 1 is the maximum; inconclusive means response in the unintended direction; inactive means score below 0.9.

Test system: SRD5A2 (gene 6716)
Assay: CCTE_Deisenroth_5AR_NBTE_ratio: CCTE's 5alpha-reductase NanoBRET Target Engagement Assay - Ratio, Deisenroth Lab (AID 2284322; active means hit-call score of the fitted dose curve at least 0.9, where 1 is the maximum; inactive means score below 0.9)
Conditions: actives raise or lower the signal
How it was run: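 HEK293T cells transiently expressing an SRD5A2-NanoLuc fusion (20 h post-transfection) were exposed to test chemical (10 nM - 29.9 uM, 8 points) for 3 h, then testosterone tracer for a further 2 h. Acceptor/donor BRET ratio was fitted bidirectionally against DMSO baseline.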
With `CC(C)(c1ccc(OCC2CO2)cc1)c1ccc(OCC2CO2)cc1` (stereo not given) the outcome was “inactive”.
With `CCN1CCC2(CC1)COc1cc3c(cc12)N(C(=O)c1ccc(-c2ccc(-c4nnc(C)o4)cc2C)cc1)CC3` the AC50 was 5.8 µM (active).
In the case of `O=C(O)C(F)(F)C(F)(F)C(F)(F)C(F)(F)C(F)(F)C(F)(F)C(F)(F)C(F)(F)C(F)(F)C(F)(F)F`, the outcome was “inactive”.
With `N#CN=C(N)N` the outcome was “inactive”.
In the case of `C[C@H]1CCCC(=O)CCC/C=C/c2cc(O)cc(O)c2C(=O)O1`, the outcome was “inactive”.
For `C[C@@H]1C[C@@H]([C@H](O)CC2CC(=O)NC(=O)C2)C(=O)[C@@H](C)C1`, the AC50 was 0.0871 µM (active).
For `O=C(OC1CCCCC1)c1ccccc1C(=O)OC1CCCCC1`, the outcome was “inactive”.
In the case of `CCC[CH2][Sn]([CH2]CCC)([CH2]CCC)[O]C(=O)c1ccccc1`, the AC50 was 10 µM (active).
For `c1cc[c]([Hg][c]2ccccc2)cc1`, the outcome was “inactive”.
For `CC(=O)[O][Hg][c]1ccccc1`, the AC50 was 50 µM (active).
For `O=C(Nc1ccc2[nH]ccc2c1)c1cc2cc(F)ccc2n1Cc1cccc(F)c1`, the AC50 was 3.93 µM (active).
With `O=C1C(Cl)=C(Cl)C(=O)c2ccccc21` the outcome was “inactive”.
For `O=[N+]([O-])c1ccc(O)c([N+](=O)[O-])c1`, the AC50 was 64.9 µM (active).
For `CCOP(=S)(OCC)Oc1nc(Cl)c(Cl)cc1Cl`, the outcome was “inactive”.
For `CCC1(c2ccc(N)cc2)CCC(=O)NC1=O` (stereo not given), the outcome was “inactive”.
With `C=C(C)C(=O)[O][Sn]([CH2]CCC)([CH2]CCC)[CH2]CCC` the AC50 was 4.42 µM (active).

Test system: not listed separately
Assay: TAMU_PeakParms_SingleDonor1434_Asystole: Texas A&M University (TAMU) 1.5-hr Human Induced Pluripotent Stem Cell (iPSC)-derived Cardiomyocytes Calcium (Ca+2) Flux Assay for Cardiotoxicity: Asystole (quiescence of beating) (AID 2284328)
Conditions: not given
How it was run: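 Average Ca2+-flux peak frequency (beats/s) was recorded in single-donor iPSC-derived cardiomyocytes after 90 min exposure (0.2–100 uM final, 0.5% DMSO). Asystole POD set as EC95 against DMSO, no preprocessing.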
For `Oc1cccc2cccnc12`, the outcome was “inactive”.
For `CC(C)(C)c1cc(O)ccc1O`, the outcome was “inactive”.
For `ClC(Cl)=C(Cl)C(Cl)=C(Cl)Cl`, the outcome was “inactive”.
In the case of `CCOP(=S)(OCC)Oc1nc(Cl)c(Cl)cc1Cl`, the outcome was “inactive”.

Test system: not listed separately
Assay: CCTE_Mundy_HCI_iCellGluta_NOG_NeuronCount: CCTE's Neurite Outgrowth Assay in iCellGluta cells for Neuron Count, Mundy Lab (AID 2284340);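 further: cells fixed about 48 h after compound addition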
Conditions: not given
How it was run: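 Neuron count read by automated high-content imaging of Hoechst 33342 and betaIII-tubulin/Alexa Fluor-488 labelling in human iPSC glutamatergic neurons. Activity fitted relative to DMSO.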
In the case of `COP(=O)(OC)O/C(=C\Cl)c1cc(Cl)c(Cl)cc1Cl`, the AC50 was 51.5 µM (active).
In the case of `O=C1C2(Cl)C3(Cl)C4(Cl)C(Cl)(Cl)C5(Cl)C3(Cl)C1(Cl)C5(Cl)C24Cl` (stereo not given), the AC50 was 17.9 µM (active).
For `O=C(O)C(F)(F)C(F)(F)C(F)(F)C(F)(F)C(F)(F)C(F)(F)F`, the outcome was “inactive”.
In the case of `C=C(C)C(=O)[O][Sn]([CH2]CCC)([CH2]CCC)[CH2]CCC`, the AC50 was 0.202 µM (active).

Test system: not listed separately
Assay: CCTE_Mundy_HCI_iCellGluta_NOG_NeuriteCount: CCTE's Neurite Outgrowth Assay in iCellGluta cells for Neurite Count, Mundy Lab (AID 2284342);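 further: chemical exposure about 48 hours starting 2 hours after plating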
Conditions: not given
Procedure: CCTE_Mundy_HCI_iCellGluta_NOG is a multiplexed, cell-based-readout assay that uses iCell GlutaNeurons from FUJIFILM Cellular Dynamics, Inc. (FCDI), human glutamatergic enriched neurons derived from induced pluripotent stem (iPS) cells, with measurements taken at 50.33 hours after chemical dosing in a microplate: 96-well plate.CCTE_Mundy_HCI_iCellGluta_NOG_NeuriteCount is one of four components of the CCTE_Mundy_HCI_iCellGluta_NOG assay. It measures neurite outgrowth related to number of neurites using High Content Imaging of fluorescently labelled markers.Data from the assay component CCTE_Mundy_HCI_iCellGluta_NOG_NeuriteCount was analyzed at the endpoint CCTE_Mundy_HCI_iCellGluta_NOG_NeuriteCount in the positive analysis fitting direction relative to DMSO as the negative control and baseline of activity. Using a type of morphology reporter, loss-of-signal activity can be used to understand developmental effects.
Exposure starts 2 hours post-plating by adding 10 ul of the working solution to 90 ul of media in the wells for a 1/10 dilution. Forty-eight hours after chemical treatment cells are fixed by direct addition of 100 ul of warm (37C) Dulbecco's phosphate buffered saline (DPBS) fixative solution containing 8% paraformaldehyde, 8% sucrose, and 0.1% of 3 mg/ml Hoechst 33342 into each well. Primary antibodies are prepared by dilution in Immunocytochemical Staining Buffer (ISB), 10X Dulbecco's PBS, 0.1% Saponin, 5% Bovine Serum Albumin, 0.5% NaN3 (Sodium Azide) and betaIII-tubulin (rabbit anti-betaIII-tubulin, 1:800) followed by Alexa Fluor-488 secondary (1:500) to label neuronal cell bodies and neurites. A Cellomics ArrayScan VTi HCS Reader is used for automated image acquisition and analysis of neurite outgrowth.
In the case of `COP(=O)(OC)O/C(=C\Cl)c1cc(Cl)c(Cl)cc1Cl`, the AC50 was 51.5 µM (active).
In the case of `O=C1C2(Cl)C3(Cl)C4(Cl)C(Cl)(Cl)C5(Cl)C3(Cl)C1(Cl)C5(Cl)C24Cl` (stereo not given), the AC50 was 21.6 µM (active).
For `C=C(C)C(=O)[O][Sn]([CH2]CCC)([CH2]CCC)[CH2]CCC`, the AC50 was 0.188 µM (active).

Test system: SERPINA7 (gene 6906)
Assay: CCTE_GLTED_hTBG: CCTE's human Thyroxine-binding Globulin (TBG) Inhibition Assay, Great Lakes Toxicology and Ecology Division (GLTED) Lab (AID 2284343);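 further: active chemicals lower fluorescence versus DMSO baseline by displacing probe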
Conditions: not given
How it was run: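 Cell-free displacement of the fluorescent probe ANSA from human thyroxine-binding globulin after 2 h exposure. Read-out at ex 380/em 475 nm; DMSO baseline.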
For `COP(=O)(OC)O/C(=C\Cl)c1cc(Cl)c(Cl)cc1Cl`, the AC50 was 10.1 µM (active).
With `O=C1C2(Cl)C3(Cl)C4(Cl)C(Cl)(Cl)C5(Cl)C3(Cl)C1(Cl)C5(Cl)C24Cl` (stereo not given) the outcome was “inactive”.
In the case of `Oc1ccc(-c2ccccc2)cc1`, the AC50 was 31.2 µM (active).
For `O=C(O)C(F)(F)C(F)(F)C(F)(F)C(F)(F)C(F)(F)C(F)(F)C(F)(F)C(F)(F)C(F)(F)C(F)(F)F`, the AC50 was 2.7 µM (active) and 47.2 µM (active).
With `CC(C)(c1ccccc1)c1ccc(O)c(C(C)(C)c2ccccc2)c1` the AC50 was 7.35 µM (active).
For `COc1cc(-c2ccc(N)c(OC)c2)ccc1N`, the AC50 was 19.3 µM (active) and 32.2 µM (active).
For `C[C@H]1CCCC(=O)CCC/C=C/c2cc(O)cc(O)c2C(=O)O1`, the AC50 was 50 µM (active).
With `CC(C)(C)CC(C)(C)c1ccc(O)cc1` the AC50 was 5.79 µM (active).
With `CC(C)c1cccc(C(C)C)c1O` the AC50 was 44.1 µM (active).
For `CC1(C)CCC(Cc2ccc(Cl)cc2)C1(O)Cn1cncn1` (stereo not given), the AC50 was 30.1 µM (active).
For `ClC1(Cl)C2(Cl)C3(Cl)C4(Cl)C(Cl)(Cl)C5(Cl)C3(Cl)C1(Cl)C5(Cl)C24Cl` (stereo not given), the outcome was “inactive”.
For `COP(=S)(OC)Oc1ccc(Sc2ccc(OP(=S)(OC)OC)cc2)cc1`, the AC50 was 2.89 µM (active).
For `CCCCCCCCc1ccc(O)cc1`, the AC50 was 36 µM (active).
For `O=C1C(Cl)=C(Cl)C(=O)c2ccccc21`, the AC50 was 43.7 µM (active).
For `O=[N+]([O-])c1ccc(O)c([N+](=O)[O-])c1`, the AC50 was 21.9 µM (active).
With `O=C(Cc1ccccc1)c1ccccc1` the AC50 was 10 µM (active).
In the case of `CCOP(=S)(OCC)Oc1nc(Cl)c(Cl)cc1Cl`, the AC50 was 18.6 µM (active).
With `CCC(C)(C)c1ccc(O)c(C(C)(C)CC)c1` the AC50 was 13.3 µM (active).
